# Hit rate of the full screen: of about 65,000 compounds, about 450 (0.69%) were called active. The sample holds actives, similar compounds and a random draw of the others, so the mix is not that of the screen. A number with no mark means an inactive call.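 The calls were made as follows: active = HER2 level under 5% of the carrier-only control; inconclusive = no clear call, values can overlap the other calls; inactive = the rest.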
# Molecular target: Receptor tyrosine-protein kinase erbB-2 (Homo sapiens) (UniProt P04626)
# Sequence (P04626 whole entry, looked up): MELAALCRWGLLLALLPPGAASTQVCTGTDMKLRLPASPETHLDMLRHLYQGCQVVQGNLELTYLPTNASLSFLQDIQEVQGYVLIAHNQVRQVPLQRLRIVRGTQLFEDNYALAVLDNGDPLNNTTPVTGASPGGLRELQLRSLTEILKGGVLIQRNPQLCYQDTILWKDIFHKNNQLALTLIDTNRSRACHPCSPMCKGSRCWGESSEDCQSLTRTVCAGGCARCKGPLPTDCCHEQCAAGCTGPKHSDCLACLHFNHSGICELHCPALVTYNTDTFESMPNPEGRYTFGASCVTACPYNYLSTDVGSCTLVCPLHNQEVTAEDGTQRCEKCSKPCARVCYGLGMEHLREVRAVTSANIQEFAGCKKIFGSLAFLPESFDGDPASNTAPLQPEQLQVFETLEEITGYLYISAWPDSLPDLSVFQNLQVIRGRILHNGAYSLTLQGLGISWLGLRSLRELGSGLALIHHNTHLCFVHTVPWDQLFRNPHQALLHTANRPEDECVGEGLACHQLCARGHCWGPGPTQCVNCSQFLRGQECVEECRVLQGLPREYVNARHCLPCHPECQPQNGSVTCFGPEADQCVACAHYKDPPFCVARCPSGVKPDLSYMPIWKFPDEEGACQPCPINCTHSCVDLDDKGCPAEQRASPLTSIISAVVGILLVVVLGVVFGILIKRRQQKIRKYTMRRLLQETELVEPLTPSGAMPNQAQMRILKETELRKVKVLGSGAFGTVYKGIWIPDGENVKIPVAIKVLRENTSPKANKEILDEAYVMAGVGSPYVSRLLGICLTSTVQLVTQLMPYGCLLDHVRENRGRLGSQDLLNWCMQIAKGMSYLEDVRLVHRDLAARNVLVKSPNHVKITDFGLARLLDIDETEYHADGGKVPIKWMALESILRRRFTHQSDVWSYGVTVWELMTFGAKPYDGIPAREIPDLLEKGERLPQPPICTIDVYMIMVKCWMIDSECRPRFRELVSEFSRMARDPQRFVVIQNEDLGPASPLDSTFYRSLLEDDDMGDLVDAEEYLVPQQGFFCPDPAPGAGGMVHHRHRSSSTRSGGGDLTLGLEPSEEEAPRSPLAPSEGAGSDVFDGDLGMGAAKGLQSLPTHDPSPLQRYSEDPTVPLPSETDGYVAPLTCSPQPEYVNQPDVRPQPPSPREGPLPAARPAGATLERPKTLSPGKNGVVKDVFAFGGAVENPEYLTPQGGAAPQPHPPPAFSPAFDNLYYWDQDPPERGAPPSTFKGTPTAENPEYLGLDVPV
# Test: reducers of endogenous HER2 protein levels – SKBR-3 cells, AlphaScreen, 66K library, primary screen (AID 645);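 also: 100% = DMSO carrier and 0% = 500 nM PU-H71 HSP90 inhibitor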
# Settings: SKBR-3 HER2 protein level, 18-24 h, at 10 µM, stronger effect = lower value
row,Compound,HER2 level % of control
1,COc1ccc(-c2cc3n(n2)CCc2nc4ccccc4n2-3)cc1,74.2%
2,COC(=O)CN(c1nc(C)c(Cl)c(OC)n1)S(=O)(=O)c1ccc(C)cc1,103%
3,COC(=O)[C@H](Cc1ccccc1)NC(=O)N1CC(C)OC(C)C1 (stereo partly drawn),108%
4,O=C(NCCCN1CCN(C2CCCCC2)CC1)Nc1ccccc1C(F)(F)F,82.5%
5,OC(COc1cccc2ccccc12)CN1CCN(c2ccccn2)CC1 (stereo not drawn),105%
6,c1cc(-n2cnnn2)ccc1NC1=NCCC1,92.1%
7,COCCNCCOCCOc1cccc(OC)c1,102%
8,N#Cc1c(NC(=O)CSc2nc3ccccc3c(=O)n2Cc2ccco2)sc2c1CCCC2,70.4%
9,Cc1cc(C(=O)Nc2c(C)n(C)n(-c3ccccc3)c2=O)cs1,91.6%
10,Cc1cc(NC(=O)CN2CCCCC2C)nc2c1c(=O)oc1ccccc12 (stereo not drawn),70%
11,COc1ccccc1N1CCN(C(=O)CN(Cc2ccc(Cl)cc2)S(C)(=O)=O)CC1,68.2%
12,COc1ccc(-c2nnc(SC(C)C#N)o2)cc1 (stereo not drawn),127%
13,CCN(CC)CCCN1C(=O)C(=O)/C(=C(/O)c2c(C)nc3ccccn23)C1c1ccc(C)o1 (stereo not drawn),90.1%
14,O=C1c2oc3ccccc3c(=O)c2C(c2cccc(O)c2)N1c1ccccn1 (stereo not drawn),95%
15,CCN(CC(=O)NCc1cccs1)c1nnnn1-c1ccccc1,-25.9% (active)
16,O=C(O)C1C2C=CC(C2)C1C(=O)N1CCN(CCO)CC1 (stereo not drawn),56.8%
17,O=C(C1CCN(S(=O)(=O)c2cccs2)CC1)N1CCCCCC1,100%
18,O=C(NCc1cccs1)c1ccc2c(c1)ncn2C1CCCC1,121%
19,CCC(C)n1[nH]c(=O)c2c(C)cc(C)nc21 (stereo not drawn),116%
20,c1ccc2cc3[nH]c(CN4CCCCC4)nc3cc2c1,96.1%
21,COc1ccc(C(CNC(=O)c2cccnc2SC)N2CCOCC2)cc1 (stereo not drawn),106%
22,COc1ccccc1NC(=O)C1=C(C)NC2=C(C(=O)CCC2)C1c1ccc(C)o1 (stereo not drawn),90.6%
23,CCOc1ccccc1N=C1NC(=O)CS1,88.8%
24,CCCCNC(=O)c1c[nH]c2ccc(S(=O)(=O)Nc3ccc(OCC)cc3)cc2c1=O,54.9%

row,Compound,HER2 level % of control
1,COC(=O)c1ccc(NC(=O)c2ccco2)cc1,85.8%
2,Cc1cc(C)nc(SCc2ccccc2C#N)n1,112%
3,COCC(C)N=CC1=C(O)CC(C)(C)CC1=O (stereo not drawn),118%
4,CCCN1C(=O)C(NS(=O)(=O)c2ccc(N)cc2)(C(F)(F)F)C(C(=O)OC)=C1C (stereo not drawn),126%
5,CS(=O)(=O)c1ccc2nc(NC(=O)C3CCCCC3)sc2c1,45.1%
6,COc1ccccc1N1CCN(C(=O)c2ccc(S(=O)(=O)N3CCCCC3)cc2)CC1,135%
7,COc1ccc(-c2c(C)nn3c(N4CCC(C(=O)N5CCCCC5)CC4)cc(C)nc23)cc1OC,83.2%
8,Cc1nc2cc(S(=O)(=O)C(F)(F)F)ccc2s1,-17.7% (active)
9,CCOC(=O)CSc1nncc2ccc(OC)c(OC)c12,115%
10,COc1ccc(CC(=O)Nc2nc3n(n2)C(c2ccccc2)CC(=O)N3)cc1OC (stereo not drawn),104%
11,CCOC(=O)c1c(C)n(C)c2ccc(OC)c(NC(=O)CN3CCC4(CC3)OCCO4)c12,34.4%
12,CC(C)Oc1ccc(C2NC(=O)NC2=O)cc1 (stereo not drawn),81.7%
13,Cc1ccccc1-n1c(SCC(=O)NCc2cccs2)nnc1-c1ccncc1,108%
14,CC(C)Cc1nc(N2CCOCC2)c(C#N)c2c1CCC2,106%
15,COc1cc(C2C(C(=O)c3ccc(C)o3)=C(O)C(=O)N2Cc2cccnc2)ccc1O (stereo not drawn),154%
16,CC(=O)c1c(C)n(-c2ccc(N(C)C)cc2)c2ccc(OCC(N)=O)cc12,64.8%
17,CCC(=NC1CC(C)(C)NC(C)(C)C1)C1=C(O)CC(C)(C)CC1=O,76%
18,COc1ccccc1-c1nnc(SCC(=O)Nc2cc(C)on2)o1,92.1%
19,Clc1cccc(Cl)c1Cn1nnc(-c2cccs2)n1,89.2%
20,O=c1[nH]c(CSc2ncc(-c3ccc(F)cc3)n2Cc2ccco2)nc2ccccc12,-21.8% (active)
21,Cn1c(=O)c2[nH]c(NCC3CCCO3)nc2n(-c2ccccc2)c1=O (stereo not drawn),83.7%
22,CC(C)Cn1c(N)c(C(=O)NCc2cccs2)c2nc3ccccc3nc21,-24.2% (active)
23,O=C(c1ccc2c(c1)N(Cc1ccc(F)cc1)C(=O)CS2)N1CCOCC1,98.6%
24,Brc1cnc(N2CCCC2)nc1N1CCCCC1,69.2%

# Source: PubChem BioAssay AID645 (SRMLSC, 2007)
